Measurements as given in PubChem BioAssay (EPA / NIEHS).
Where a structure was tested more than once in an assay, its records may differ in their call. The source made the active and inactive calls. Rule for the calls, unless noted: active = hit-call score of the fitted dose curve at least 0.9, where 1 is the maximum; inactive = score below 0.9.

Experiments:
[1] = read-out: Monokine induced gamma interferon (MIG), CXCL9 (gene 4283); assay: BSK_SAg_MIG: BioMAP Diversity Plus: SAg Assay for Monokine induced gamma interferon (MIG) Biomarker Activity (AID 2283092); conditions: primary human HUVEC with PBMC; actives raise or lower the signal
Procedure, shortened: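 Values reflect bidirectional fitting of ELISA-measured MIG against DMSO vehicle, taken 24 h after dosing of a co-culture of human umbilical vein endothelial cells and peripheral blood mononuclear cells.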

[2] = BSK_SAg_PBMCCytotoxicity: PBMC Cytotoxicity Assessment in the BioMAP Diversity Plus: SAg Assay (AID 2283093); conditions: primary human HUVEC with PBMC;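 note: PBMC viability measured as Alamar Blue reduction fluorescence at 546/580 nm; fitted both ways against DMSO so a hit may be loss or gain of signal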;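 for AC50: PBMC superantigen activated with SEB plus TSST-1 one hour after compound addition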
Procedure, shortened: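 Compound added to 75,000 PBMC/well for 1 h; SEB and TSST-1 then added at 20 ng/mL final each; 90 h incubation; Alamar Blue 6 h; read 546/580 nm ex/em. Activity fitted bidirectionally relative to DMSO baseline.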

[3] = read-out: Interleukin-8 (IL8), CXCL8 (gene 3576); assay: BSK_SAg_IL8: BioMAP Diversity Plus: SAg Assay for Interleukin-8 (IL8) Biomarker Activity (AID 2283094); conditions: primary human HUVEC with PBMC; actives raise or lower the signal
Procedure, shortened: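 ELISA read-out of IL-8 in a primary human vascular co-culture (umbilical vein endothelium plus PBMC), taken 24 h after compound addition. Values derive from bidirectional fits against DMSO negative controls.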

[4] = BSK_SAg_Proliferation: Cell Proliferation Assessment in the BioMAP Diversity Plus: SAg Assay (AID 2283095); conditions: primary human HUVEC with PBMC;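 note: relative cell number as total protein by SRB absorbance in sub-confluent culture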
Procedure, shortened: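 Cells (endothelium plus PBMC, human primary) were dosed with chemical, cultured 96 h, fixed in 10% TCA and stained with 0.1% SRB. Absorbance at 560 nm gave relative protein, fitted bidirectionally relative to DMSO.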

[5] = BSK_SAg_SRB: Viability Assessment in the BioMAP Diversity Plus: SAg Assay (AID 2283096); conditions: primary human HUVEC with PBMC;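 note: cells read one day after compound addition; hits may be either gain or loss of signal compared with DMSO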
Procedure, shortened: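 Total protein by sulforhodamine B staining, 24 h after dosing, in HUVEC–PBMC co-culture; DMSO-referenced bidirectional fitting.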

[6] = target: human CYP2D6, CYP2D6 (gene 1565) (UniProt P10635); assay: NVS_ADME_hCYP2D6: NovaScreen (NVS) CYP450-related Enzyme Activity (ADME) Assay for human CYP2D6 (AID 2283107; active = hit-call score of the fitted dose curve at least 0.9, where 1 is the maximum)
Protocol: NVS_ADME_hCYP2D6 is a biochemical, single-readout assay that uses extracted gene-proteins from insect cells in a cell-free assay. Measurements were taken 1 hour after chemical dosing in a 96-well plate.NVS_ADME_hCYP2D6 is one of one assay component(s) measured or calculated from the NVS_ADME_hCYP2D6 assay. It is designed to make measurements of enzyme activity, a form of enzyme reporter, as detected with fluorescence intensity signals by Fluorescence technology.Data from the assay component NVS_ADME_hCYP2D6 was analyzed into 1 assay endpoint. This assay endpoint, NVS_ADME_hCYP2D6, was analyzed in the positive analysis fitting direction relative to Acetonitrile as the negative control and baseline of activity. Using a type of enzyme reporter, loss-of-signal activity can be used to understand changes in the enzymatic activity as they relate to the gene CYP2D6. Furthermore, this assay endpoint can be referred to as a primary readout, because this assay has produced multiple assay endpoints where this one serves a enzymatic activity function. To generalize the intended target to other relatable targets, this assay endpoint is annotated to the cyp intended target family, where the subfamily is xenobiotic metabolism.
Binding assays used specific radioligands (tritiated, iodinated) with non-radioactive competitive displacement ligands in agonist or antagonist protocols (as indicated) and various reference compounds and inhibitors to titrate specific binding to receptors and transporters. Most enzyme assays (CYPs, kinases, phosphatases, proteases, HDACs) used recombinant protein and specific substrates (fluorescence mostly, some colorimetric and radioactive) and inhibitors, followed by a biochemical separation of substrate and product. All assays for the biochemical HTS were initially run in duplicate at a single concentration (10 uM for CYP450 assays and 25 uM for all others). […] Each assay was run with positive and negative controls, and concurrent controls on every plate. […]

Measured: AC50

Chain of human CYP2D6, CYP2D6 (gene 1565) (P10635 whole entry, looked up): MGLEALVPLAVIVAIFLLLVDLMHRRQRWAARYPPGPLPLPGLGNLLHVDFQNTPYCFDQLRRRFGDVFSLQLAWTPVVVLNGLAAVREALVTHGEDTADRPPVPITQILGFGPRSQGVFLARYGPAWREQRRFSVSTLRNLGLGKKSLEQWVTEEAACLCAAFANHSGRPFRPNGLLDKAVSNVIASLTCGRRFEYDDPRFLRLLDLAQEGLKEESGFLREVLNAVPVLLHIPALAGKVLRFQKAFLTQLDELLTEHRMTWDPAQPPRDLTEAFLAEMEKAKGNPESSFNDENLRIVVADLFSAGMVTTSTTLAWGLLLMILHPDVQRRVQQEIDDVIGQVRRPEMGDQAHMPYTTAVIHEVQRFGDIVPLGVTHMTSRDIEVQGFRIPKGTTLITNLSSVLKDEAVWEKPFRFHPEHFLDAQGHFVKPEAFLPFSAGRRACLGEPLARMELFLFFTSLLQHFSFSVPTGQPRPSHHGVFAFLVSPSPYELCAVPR

O=C(Cc1ccccc1)OCCc1ccccc1
inactive: [1] | [2] | [3] | [4]

O=C(O)COc1cc(Cl)c(Cl)cc1Cl
inactive: [1] | [2] | [3] | [4]

C=CC(Cl)CCl (stereo not drawn)
inactive: [1] | [2] | [3] | [4]

Clc1cccc(Cl)c1
inactive: [1] | [2] | [3] | [4]

CCN(CC)C(=O)C(Cl)=C(C)OP(=O)(OC)OC
inactive: [1] | [2] | [3] | [4]

CC(C=O)Cc1ccc2c(c1)OCO2 (stereo not drawn)
inactive: [1] | [2] | [3] | [4]

CC(C)O.CC(C)O.OCCN(CCO)CCO.OCCN(CCO)CCO.[Ti]
inactive: [1] | [2] | [3] | [4]

C[C@]12CC[C@@H](O)C[C@@H]1CC[C@@H]1[C@@H]2CC[C@]2(C)C(=O)CC[C@@H]12
inactive: [1] | [2] | [3] | [4]

Oc1c(Br)cc(Br)cc1Br
active: [4] 20 µM
inactive: [1] | [2] | [3]

O=S(=O)(C(Cl)(Cl)Cl)C(Cl)(Cl)Cl
active: [1] 7.79 µM | [2] 2.3 µM | [3] 1.79 µM | [4] 0.798 µM

OCCCCO
active: [4] 0.61 µM
inactive: [1] | [2] | [3] | [4]

Nc1c(Oc2ccccc2)cc(O)c2c1C(=O)c1ccccc1C2=O
inactive: [1] | [2] | [4]
active: [3] 1.56 µM

Clc1cccc(Cl)c1Cl
inactive: [1] | [2] | [3] | [4]

Cc1cc(C(C)(C)c2ccc(O)c(C)c2)ccc1O
active: [2] 15.7 µM | [4] 18.2 µM
inactive: [1] | [3]

O=C(O)C1(c2ccc3c(c2)OC[C@H](Cc2ccc(-c4ccccc4)cc2)[C@H]3O)CCCC1
active: [3] 24.6 µM | [4] 16.7 µM
inactive: [1] | [2]

CCOP(=O)(OCC)OC(=CCl)c1ccc(Cl)cc1Cl
inactive: [1] | [2] | [3] | [4]

COCC(=O)N(c1c(C)cccc1C)[C@H](C)C(=O)OC
not listed: [6]
inactive: all other assays above

OCCN(CCO)CCO
inactive: [1] | [2] | [3] | [4]

Cc1cc(Cl)ccc1N
inactive: [1] | [2] | [3] | [4]

CCOP(=O)(OCC)SCCSCC
inactive: [1] | [2] | [3] | [4]

CCCCCCCCCCCCN(C)C
inactive: [1] | [2] | [3] | [4]

Cc1cccc(OP(=O)(Oc2cccc(C)c2)Oc2cccc(C)c2)c1
inactive: [1] | [2] | [3] | [4]

Cc1cc(Cl)ccc1OC(C)C(=O)O (stereo not drawn)
inactive: [1] | [2] | [3] | [4]

Cc1ccccc1OP(=O)(Oc1ccccc1)Oc1ccccc1
active: [3] 9.82 µM
inactive: [1] | [2] | [4]

CCC(C)(C#N)N=NC(C)(C#N)CC (stereo not drawn)
inactive: [1] | [2] | [3] | [4]

Cc1cc(C)cc(C)c1
inactive: [1] | [2] | [3] | [4]

CCOP(=S)(OCC)SCS(=O)(=O)C(C)(C)C
inactive: [1] | [2] | [3] | [4]

O=C1C=CC(=O)c2ccccc21
active: [1] 1.53 µM | [2] 0.102 µM | [3] 0.709 µM | [4] 0.125 µM

CCOC(=O)CCN(SN(C)C(=O)Oc1cccc2c1OC(C)(C)C2)C(C)C
inactive: [3]
active: [1] 35.4 µM | [2] 26 µM | [4] 23.1 µM

O=C(CCl)NCO
inactive: [1] | [2] | [3] | [4]

Cc1c([N+](=O)[O-])c(C)c([N+](=O)[O-])c(C(C)(C)C)c1[N+](=O)[O-]
inactive: [1] | [2] | [3]
active: [4] 6.82 µM

CCOC(=O)CC(=O)CCl
inactive: [1]
active: [2] 9.62 µM | [3] 9.73 µM | [4] 16.2 µM

O=[N+]([O-])c1cccc2ccccc12
inactive: [1] | [2] | [3] | [4]

COc1ccccc1N
inactive: [1] | [2] | [3] | [4]

CC(C)N(C(=O)CCl)c1ccccc1
inactive: [3]
active: [1] 31.1 µM | [2] 16.7 µM | [4] 3.59 µM

Nc1ccc(N)cc1
inactive: all assays above

Cc1ccccc1OP(=O)(Oc1ccccc1C)Oc1ccccc1C
active: [1] 33.6 µM | [2] 26.6 µM | [3] 12.4 µM | [4] 12.7 µM | [5] 9.8 µM
